Experimental data from publication PMC12820563, “FoxP3 forms a head-to-head dimer in vivo and stabilizes its multimerization on adjacent microsatellites”.
In all, about 16,000 sequences were measured (“rpm ratio (pull-down/input)”: median about 0.94, highest 2% from about 1.7 on). For the sample, the highest values were picked, then their nearest neighbours and some sequences at random.

The sequences below were run against T1, MBP-FoxP1dN (Mus musculus, UniProt P58462 326-579) (assay: PD-seq (MBP pull-down with sequencing); 20 mM Tris-HCl pH 7.5, 100 mM NaCl, 1.5 mM MgCl2, 0.4 uM protein, 0.1 uM dsDNA library, 30 min, room temperature, amylose pull-down; high values mean tight binding). Details: protein: recombinant; tags: His6-MBP; chain copies: 2; dsDNA, one strand shown.
T1 sequence: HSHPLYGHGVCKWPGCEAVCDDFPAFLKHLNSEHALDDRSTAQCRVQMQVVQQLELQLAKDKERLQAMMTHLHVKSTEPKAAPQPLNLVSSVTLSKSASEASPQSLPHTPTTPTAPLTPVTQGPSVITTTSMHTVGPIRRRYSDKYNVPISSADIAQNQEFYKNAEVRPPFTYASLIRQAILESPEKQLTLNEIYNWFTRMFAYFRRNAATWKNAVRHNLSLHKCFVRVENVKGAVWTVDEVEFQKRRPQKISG
How it was run: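 Binding is given as reads-per-million enrichment, pull-down over input, with replicates pooled. The bait was an N-terminus-lacking mouse FoxP3 or FoxP1 fragment with a His6-MBP tag, expressed in E. coli and used at 0.4 µM with 0.1 µM Klenow-filled degenerate double-stranded DNA library for 30 min at room temperature in Tris pH 7.5 buffer with NaCl and MgCl2. Amylose resin pull-down with three washes was followed by proteinase K release, PCR barcoding and Illumina sequencing.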

Sequence	binding signal
GATGATTGTTCTCCCAGCTGATGAATTTGTCCTTTCGAGTAAACAAATTTTCCTAATCTTTCTGTTCAAGCGCCATCTAC	1.08 RPM ratio (pull-down/input)
GATGATTGTTCTCCCAGCTGATGAATTACTGACCTCGAGTAAACAAATTTTCCTAATCTTTCTGTTCAAGCGCCATCTAC	0.91 RPM ratio (pull-down/input)
GATGATTGTTCTCCCAGCTGATGAATTGTCTTATTCGAGTAAACAAATTTTCCTAATCTTTCTGTTCAAGCGCCATCTAC	1.18 RPM ratio (pull-down/input)
GATGATTGTTCTCCCAGCTGATGAATTGAGTGTATCGAGTAAACAAATTTTCCTAATCTTTCTGTTCAAGCGCCATCTAC	1.16 RPM ratio (pull-down/input)
GATGATTGTTCTCCCAGCTGATGAATTGTTTACTTCGAGTAAACAAATTTTCCTAATCTTTCTGTTCAAGCGCCATCTAC	2.82 RPM ratio (pull-down/input)
GATGATTGTTCTCCCAGCTGATGAATTAGTATTGTCGAGTAAACAAATTTTCCTAATCTTTCTGTTCAAGCGCCATCTAC	2.55 RPM ratio (pull-down/input)
GATGATTGTTCTCCCAGCTGATGAATTCTTGTATTCGAGTAAACAAATTTTCCTAATCTTTCTGTTCAAGCGCCATCTAC	1.72 RPM ratio (pull-down/input)
GATGATTGTTCTCCCAGCTGATGAATTGATGTTATCGAGTAAACAAATTTTCCTAATCTTTCTGTTCAAGCGCCATCTAC	2.17 RPM ratio (pull-down/input)
GATGATTGTTCTCCCAGCTGATGAATTGGGGCACTCGAGTAAACAAATTTTCCTAATCTTTCTGTTCAAGCGCCATCTAC	0.856 RPM ratio (pull-down/input)
GATGATTGTTCTCCCAGCTGATGAATTTTTATTCTCGAGTAAACAAATTTTCCTAATCTTTCTGTTCAAGCGCCATCTAC	1.06 RPM ratio (pull-down/input)
GATGATTGTTCTCCCAGCTGATGAATTGTTGCACTCGAGTAAACAAATTTTCCTAATCTTTCTGTTCAAGCGCCATCTAC	1.76 RPM ratio (pull-down/input)
GATGATTGTTCTCCCAGCTGATGAATTTTCATCCTCGAGTAAACAAATTTTCCTAATCTTTCTGTTCAAGCGCCATCTAC	0.875 RPM ratio (pull-down/input)
GATGATTGTTCTCCCAGCTGATGAATTGGCTTAGTCGAGTAAACAAATTTTCCTAATCTTTCTGTTCAAGCGCCATCTAC	0.844 RPM ratio (pull-down/input)
GATGATTGTTCTCCCAGCTGATGAATTCAACTAGTCGAGTAAACAAATTTTCCTAATCTTTCTGTTCAAGCGCCATCTAC	0.877 RPM ratio (pull-down/input)
GATGATTGTTCTCCCAGCTGATGAATTGCTTTTATCGAGTAAACAAATTTTCCTAATCTTTCTGTTCAAGCGCCATCTAC	1.26 RPM ratio (pull-down/input)
GATGATTGTTCTCCCAGCTGATGAATTGTTGCAATCGAGTAAACAAATTTTCCTAATCTTTCTGTTCAAGCGCCATCTAC	1.87 RPM ratio (pull-down/input)

Sequence	binding signal
GATGATTGTTCTCCCAGCTGATGAATTTCCCCATTCGAGTAAACAAATTTTCCTAATCTTTCTGTTCAAGCGCCATCTAC	0.898 RPM ratio (pull-down/input)
GATGATTGTTCTCCCAGCTGATGAATTTCTATGATCGAGTAAACAAATTTTCCTAATCTTTCTGTTCAAGCGCCATCTAC	0.89 RPM ratio (pull-down/input)
GATGATTGTTCTCCCAGCTGATGAATTGGGGCAATCGAGTAAACAAATTTTCCTAATCTTTCTGTTCAAGCGCCATCTAC	1.01 RPM ratio (pull-down/input)
GATGATTGTTCTCCCAGCTGATGAATTTTAGTTATCGAGTAAACAAATTTTCCTAATCTTTCTGTTCAAGCGCCATCTAC	1.18 RPM ratio (pull-down/input)
GATGATTGTTCTCCCAGCTGATGAATTAGGTATATCGAGTAAACAAATTTTCCTAATCTTTCTGTTCAAGCGCCATCTAC	0.972 RPM ratio (pull-down/input)
GATGATTGTTCTCCCAGCTGATGAATTGACGCCATCGAGTAAACAAATTTTCCTAATCTTTCTGTTCAAGCGCCATCTAC	1.24 RPM ratio (pull-down/input)
GATGATTGTTCTCCCAGCTGATGAATTCATGTTATCGAGTAAACAAATTTTCCTAATCTTTCTGTTCAAGCGCCATCTAC	1.78 RPM ratio (pull-down/input)
GATGATTGTTCTCCCAGCTGATGAATTTTATGTATCGAGTAAACAAATTTTCCTAATCTTTCTGTTCAAGCGCCATCTAC	1.71 RPM ratio (pull-down/input)
GATGATTGTTCTCCCAGCTGATGAATTACGGCCTTCGAGTAAACAAATTTTCCTAATCTTTCTGTTCAAGCGCCATCTAC	0.977 RPM ratio (pull-down/input)
GATGATTGTTCTCCCAGCTGATGAATTCAGGTTGTCGAGTAAACAAATTTTCCTAATCTTTCTGTTCAAGCGCCATCTAC	1 RPM ratio (pull-down/input)
GATGATTGTTCTCCCAGCTGATGAATTTTTTTACTCGAGTAAACAAATTTTCCTAATCTTTCTGTTCAAGCGCCATCTAC	0.958 RPM ratio (pull-down/input)
GATGATTGTTCTCCCAGCTGATGAATTCTCTCCCTCGAGTAAACAAATTTTCCTAATCTTTCTGTTCAAGCGCCATCTAC	0.835 RPM ratio (pull-down/input)
GATGATTGTTCTCCCAGCTGATGAATTGTTTTCATCGAGTAAACAAATTTTCCTAATCTTTCTGTTCAAGCGCCATCTAC	1.96 RPM ratio (pull-down/input)
GATGATTGTTCTCCCAGCTGATGAATTACAGCAATCGAGTAAACAAATTTTCCTAATCTTTCTGTTCAAGCGCCATCTAC	1.28 RPM ratio (pull-down/input)
GATGATTGTTCTCCCAGCTGATGAATTCTCTCGCTCGAGTAAACAAATTTTCCTAATCTTTCTGTTCAAGCGCCATCTAC	0.825 RPM ratio (pull-down/input)
GATGATTGTTCTCCCAGCTGATGAATTATGTTCGTCGAGTAAACAAATTTTCCTAATCTTTCTGTTCAAGCGCCATCTAC	1.06 RPM ratio (pull-down/input)
